In PubChem BioAssay (NCATS) one finds activation data, which are given here for 40 compounds.

Activity calls are given as the source filed them.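 The calls were made as follows: active = calcium activation more than 3 SD above the typical response in the agonist read; inactive = the rest.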

Thyrotropin-releasing hormone receptor (Homo sapiens), sequence (P34981 whole entry, looked up): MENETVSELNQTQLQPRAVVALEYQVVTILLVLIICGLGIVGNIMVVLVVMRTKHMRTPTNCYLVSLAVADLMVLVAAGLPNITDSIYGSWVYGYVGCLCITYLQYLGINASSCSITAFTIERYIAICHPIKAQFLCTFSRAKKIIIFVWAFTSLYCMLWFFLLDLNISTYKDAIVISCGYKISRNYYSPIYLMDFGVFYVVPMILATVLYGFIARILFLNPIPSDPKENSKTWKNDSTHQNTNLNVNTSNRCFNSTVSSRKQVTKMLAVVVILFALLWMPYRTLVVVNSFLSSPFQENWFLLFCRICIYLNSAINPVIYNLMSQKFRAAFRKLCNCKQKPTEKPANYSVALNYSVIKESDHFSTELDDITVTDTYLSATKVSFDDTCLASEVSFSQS

In this assay the target is Thyrotropin-releasing hormone receptor (Homo sapiens) (UniProt P34981). Description: qHTS for Small Molecule Agonists and Allosteric Enhancers of Human TRH Receptor: Validation Screen for Agonists (AID 493127).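 Also: intracellular calcium rise by fluo-8 fluorescence before TRH EC20 addition; 0% is about no effect.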 The conditions noted are these: TRH receptor agonist cell assay; at 2 µM; active compounds read high. The source says:
NIH Chemical Genomics Center [NCGC]
NIH Molecular Libraries Probe Centers Network [MLPCN]
Assay Submitter (PI): Marvin Gershengorn
This project aims to identify small drug-like molecules that activate (agonists) the thyrotropin releasing hormone (TRH) receptor (TRHR) or enhance its TRH-stimulated activity (allosteric enhancers). TRHR, a drug-accessible cell surface receptor expressed in specific brain regions, and its ligand TRH have been implicated in several central nervous system disorders, including depression and anxiety. Small molecule TRHR agonists or allosteric enhancers that are metabolically stable and able to cross the blood-brain barrier might serve as probes to elucidate the roles of brain TRH receptors in animal models, and might be valuable as lead compounds for the development of drugs to treat patients with central nervous system disorders.
Upon TRHR-Gq activation in TRHR cells, intracellular calcium is released from stores in the endoplasmic reticulum. […] This validation screen measures compound-induced activation of calcium release.
For the HTS assay freshly prepared cells are plated at a density of 2000/well in 3 ul of complete DMEM medium containing 10% serum in 1536-well plates and cultured over night at 37 C in a humidified incubator with 5% CO2. The next day, 2 ul of a no wash calcium dye (ABD Bioquest) was added to the cells and plates were incubated at room temperature for 1 hour. For the assay, assay plates were loaded into the FDSS kinetic plate reader. A 10 cycle (1 second/cycle) baseline measurement is taken and then the FDSS online 1536 pintool delivers 23 nl of compound library (as well as TRH controls) to the plate. The plate is measured for kinetically at 1 cycle/sec for 180 seconds and is considered to be the agonist portion of the assay (eg, compounds which activate a positive calcium response during this portion are flagged as potential agonists). Following the 180 second read, 1 ul of either an EC20 (positive modulation assay) is delivered by an onboard pipette head. Measurements are taken kinetically for an additional 180 seconds.
TRHR FDSS Screening Protocol
1. Reagent, 3 uL 2000 cells/well 1536 TC treated Black plate in media containing 10% FCS
2. Time, 18 hours, 33.5C 5% CO2 (cells grown at 37C)
3. Reagent, 2 uL ABD fluo-8 Ca dye
4. Time, 30 min-1.5hrs hours, Room temp (6 plates/batch)
5. Detector, EX 480/EM 530C, FDSS 10 cycles baseline (1sec/cycle)
6. Compound, 23 nL of stock solution from library
7. Detector, EX 480/EM 530C, FDSS 230 cycles (1sec/cycle) Agonist mode
8. Compound, 1 ul EC20 of TRH made up in HEPES HBSS, 10 nM final
9. Detector, EX 480/EM 530C, FDSS 100 cycles (1sec/cycle) Potentiator mode
Turning to `NC(N)=NC(=O)Cc1c(Cl)cccc1Cl`, the activation was 1.44% (inactive).

In the case of `COc1ccc(CN(CCN(C)C)c2ccccn2)cc1`, the activation was 1.25% (inactive).

Turning to `CCCCNC(=O)NS(=O)(=O)c1ccc(C)cc1`, the activation is 1.25% (inactive).

For `CC(N=C(NC#N)Nc1ccncc1)C(C)(C)C` (stereo not given), the activation is 0.125% (inactive).

As to `CCN(CC)CCNC(=O)c1cc(S(C)(=O)=O)ccc1OC`, the activation is 0.0625% (inactive).

Regarding `NCCCNCCSP(=O)(O)O`, the activation is 0.812% (inactive).

Take `NS(=O)(=O)c1cc2c(cc1Cl)NC(C1CC3C=CC1C3)NS2(=O)=O` (stereo not given): the activation is -0.25% (inactive).

As for `Cc1scc2c1N(C(=O)CN1CCN(C)CC1)c1ccccc1NC2=O`, the activation was 0.5% (inactive).

With `NC(N)=N/N=C/c1c(Cl)cccc1Cl`, the activation is -6.19% (inactive).

`c1ccc2c(c1)CCCC2C1=NCCN1` (stereo not given): the activation was 1.25% (inactive).

In the case of `COc1cc(Cc2cnc(N)nc2N)cc(OC)c1OC`, the activation is 0.312% (inactive).

In the case of `COc1cc(C(=O)OCCCN2CCCN(CCCOC(=O)c3cc(OC)c(OC)c(OC)c3)CC2)cc(OC)c1OC`, the activation is 0.688% (inactive).

In the case of `Cc1nc2ccccn2c(=O)c1CCN1CCC(C(=O)c2ccc(F)cc2)CC1`, the activation was 1.44% (inactive).

`Cc1ccc(=O)n(-c2ccccc2)c1`: the activation is 0.875% (inactive).

In the case of `O=C(CCNNC(=O)c1ccncc1)NCc1ccccc1`, the activation is 0.188% (inactive).

`NC(=O)N1c2ccccc2C=Cc2ccccc21`: the activation is 0.625% (inactive).

With `CN(C)C/C=C(/c1ccc(Br)cc1)c1cccnc1`, the activation is 0.375% (inactive).

Regarding `CN(C)CCOC(=O)COc1ccc(Cl)cc1`, the activation was 0.188% (inactive).

Regarding `C=CCc1ccccc1OCC(O)CNC(C)C` (stereo not given), the activation is 0.312% (inactive).

In the case of `CN/C(=C\[N+](=O)[O-])NCCSCc1ccc(CN(C)C)o1`, the activation was 0.938% (inactive).

`CCN(CC)CCNC(=O)c1ccc(NC(C)=O)cc1`: the activation is 0.312% (inactive).

As to `CC1=C(C)C(=O)C(CCCCC#CCCCC#CCO)=C(C)C1=O`, the activation is -4.88% (inactive).

With `CC(C)[N+](C)(CCOC(=O)C1c2ccccc2Oc2ccccc21)C(C)C`, the activation was 0.875% (inactive).

With `CC(C)COCC(CN(Cc1ccccc1)c1ccccc1)N1CCCC1` (stereo not given), the activation is 0.812% (inactive).

Take `Cc1cc(C)c(/C=C2\C(=O)Nc3ccccc32)[nH]1`: the activation is 0.562% (inactive).

On to `CC(C(=O)O)c1ccc(CC2CCCC2=O)cc1` (stereo not given), for which the activation was 1.56% (inactive).

`CCN(CC)CC(=O)Nc1c(C)cccc1C`: the activation was 1.5% (inactive).

For `COc1ccc(CCN(C)CCCC(C#N)(c2cc(OC)c(OC)c(OC)c2)C(C)C)cc1OC` (stereo not given), the activation is 3% (inactive).

Consider `CCCN(CCC)CCc1cccc2c1CC(=O)N2`, for which the activation is -3.31% (inactive).

For `CCOC(=O)C1=C(C)NC(C)=C(C(=O)OC)C1c1cccc([N+](=O)[O-])c1` (stereo not given), the activation is -4.62% (inactive).

For the compound `C[C@]12CCC(=O)C=C1CC[C@@H]1[C@@H]2C(=O)C[C@@]2(C)[C@H]1CC[C@]2(O)C(=O)CO`, the activation was -0.125% (inactive).

As to `CCO/C([O-])=N/c1c[n+](N2CCOCC2)no1`, the activation was -0.0625% (inactive).

In the case of `CCCN(CCC)C(=O)C(CCC(=O)O)NC(=O)c1ccccc1` (stereo not given), the activation was 1.56% (inactive).

Turning to `O=c1[nH]c(=O)n([C@H]2C[C@H](O)[C@@H](CO)O2)cc1Br`, the activation was 1% (inactive).

For `N[C@@H](COP(=O)(O)O)C(=O)O`, the activation is 1% (inactive).

On to `CCCOc1ccccc1-c1nc2n[nH]nc2c(=O)[nH]1`, for which the activation is -3.25% (inactive).

On to `NC(=O)c1ncn([C@@H]2O[C@H](CO)[C@@H](O)[C@H]2O)c1O`, for which the activation was 1.12% (inactive).

As for `COc1cc2c(cc1OC)-c1cc(=Nc3c(C)cc(C)cc3C)n(C)c(=O)n1CC2`, the activation was -6.75% (inactive).

For the compound `O=C(O)CCCCCCCC(=O)O`, the activation is -3.19% (inactive).

For `CN(C(=O)CCCOc1ccc2[nH]c(=O)ccc2c1)C1CCCCC1`, the activation was 1.44% (inactive).
